From the supplement of paper PMC6089552
Screen size: about 3,200 compounds; about 300 (9.4%) showed activity. This excerpt belongs to a sample that is enriched for actives.

System: A673/TR/shEF
Test: cell viability (LOESS-normalised, relative to median of negative controls) (log2 ratio); higher = more viable cells (less compound effect), active = hit call of the paper (over 3 MAD below the median)
Details: treatment time: 72 h
Method in brief: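 Viability of A673/TR/shEF Ewing sarcoma cells was determined by CellTiter-Glo luminescence. The cells, at 1,500 per well in 384-well plates, were grown with or without doxycycline from 24 h before compound addition to switch on EWS-FLI1 shRNA knockdown, then exposed for three days to library compounds at two or more concentrations or to DMSO controls. Signals were LOESS-corrected plate by plate, normalised to the negative-control median and log2-transformed.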

[1] = 0.25 µM, library screen: screen2, EWS-FLI1 expression: high (no doxycycline)
[2] = 0.25 µM, library screen: screen2, EWS-FLI1 expression: low (doxycycline-induced shRNA knockdown)
[3] = 2.5 µM, library screen: screen2, EWS-FLI1 expression: high (no doxycycline)
[4] = 2.5 µM, library screen: screen2, EWS-FLI1 expression: low (doxycycline-induced shRNA knockdown)
[5] = 0.25 µM, library screen: screen1, EWS-FLI1 expression: high (no doxycycline)
[6] = 0.25 µM, library screen: screen1, EWS-FLI1 expression: low (doxycycline-induced shRNA knockdown)
[7] = 2.5 µM, library screen: screen1, EWS-FLI1 expression: high (no doxycycline)
[8] = 2.5 µM, library screen: screen1, EWS-FLI1 expression: low (doxycycline-induced shRNA knockdown)

Measured: cell viability (log2)

CCCCCCC(C)(C)c1ccc([C@H]2C[C@@H](O)CC[C@H]2CCCO)c(O)c1
inactive: [1] 0.0289 | [2] 0.103 | [3] 0.129 | [4] 0.122

CCc1cccc(C)c1N(C(=O)CCl)C(C)COC (configuration not stated)
inactive: [5] 0.0561 | [6] 0.0711 | [7] 0.0898 | [8] 0.0634

CCCC(C)(COC(N)=O)COC(=O)NC(C)C (configuration not stated)
active: [3] -0.0715
inactive: [5] 0.0415 | [6] 0.112 | [1] 0.196 | [2] 0.0672 | [7] 0.137 | [8] 0.151 | [4] 0.121

C[N+]1=Cc2cc3c(cc2CC1)OCO3
inactive: [5] 0.0752 | [6] 0.0244 | [7] 0.15 | [8] 0.0111

COc1ccc([C@H]2Oc3c(I)c(OC)cc(OC)c3C[C@@H]2O)cc1OC
inactive: [5] -0.0318 | [6] 0.027 | [7] 0.0859 | [8] 0.059

N#C/C(=C\c1ccc(O)cc1)C(=O)O
inactive: [5] 0.0465 | [6] 0.0904 | [7] 0.146 | [8] 0.0788

C[C@@H](N)Cc1cnc[nH]1
inactive: [1] 0.0946 | [2] 0.0207 | [3] 0.146 | [4] 0.00233

OC[C@H]1O[C@@H](n2cnc3cc(Cl)c(Cl)cc32)[C@H](O)[C@@H]1O
active: [7] -0.183 | 25 µM, library screen: screen1, EWS-FLI1 expression: high (no doxycycline) -0.16
inactive: 0.025 µM, library screen: screen1, EWS-FLI1 expression: high (no doxycycline) 0.182 | 0.025 µM, library screen: screen1, EWS-FLI1 expression: low (doxycycline-induced shRNA knockdown) -0.067 | [5] 0.227 | [6] 0.0134 | [8] 0.128 | 25 µM, library screen: screen1, EWS-FLI1 expression: low (doxycycline-induced shRNA knockdown) 0.0669

Cc1cc([C@@H]2CCCN2C)on1
inactive: [1] 0.0967 | [2] 0.135 | [3] 0.0205 | [4] 0.0708

CN1CC[C@]2(CCN3CCc4c(oc5ccccc45)[C@@H]3C2)N(C)C1=O
inactive: [1] 0.195 | [2] 0.0926 | [3] 0.114 | [4] 0.114

CCCCN(CC)c1c([N+](=O)[O-])cc(C(F)(F)F)cc1[N+](=O)[O-]
inactive: [5] 0.116 | [6] 0.132 | [7] 0.0478 | [8] 0.194

ClC1=C(Cl)C2(Cl)C3C(Cl)C=CC3C1(Cl)C2(Cl)Cl (configuration not stated)
inactive: [5] 0.152 | [6] 0.0412 | [7] 0.0862 | [8] 0.0598

CC(C)N1C(=O)c2ccccc2NS1(=O)=O
inactive: [5] 0.113 | [6] 0.086 | [7] 0.0391 | [8] 0.0775

C/C=C(/C)C(=O)O[C@H]1C(C)=C2[C@H]([C@@H]1OC(=O)CCCCCCC)[C@@](C)(OC(C)=O)C[C@H](OC(=O)CCC)[C@@]1(O)[C@H]2OC(=O)[C@@]1(C)O
active: [1] -3.16 | [2] -2.76 | [3] -3.49 | [4] -2.81

CN1C(=O)CN=C(c2ccccc2)c2cc(Cl)ccc21
inactive: [5] 0.0871 | [6] 0.0866 | [7] 0.123 | [8] 0.0545

C[C@]12CC[C@H]3[C@@H](CCC4=CC(=O)CC[C@@]43C)[C@@H]1CC[C@@H]2O
inactive: [5] 0.0751 | [6] -0.0159 | [7] 0.0937 | [8] -0.0498

O=c1cccc2n1CC1CC2CN2CCCCC12 (configuration not stated)
inactive: [5] 0.16 | [6] 0.0123 | [7] 0.153 | [8] 0.0958

NCCc1cc(O)c(O)cc1O
inactive: [5] 0.0637 | [6] 0.155 | [7] 0.144 | [8] 0.129

CC(=O)OCC1=C(C(=O)O)N2C(=O)[C@@H](NC(=O)CCC[C@@H](N)C(=O)O)[C@H]2SC1
inactive: [1] 0.263 | [2] 0.114 | [3] 0.155 | [4] 0.174

CC[C@@]1(O)C(=O)OCc2c1cc1n(c2=O)Cc2cc3ccccc3nc2-1
active: 0.103 µM, library screen: screen3, EWS-FLI1 expression: high (no doxycycline) -1.01 | [5] -2.18 | [6] -0.586 | [1] -2.99 | [2] -0.42 | 0.308 µM, library screen: screen3, EWS-FLI1 expression: high (no doxycycline) -2.37 | 0.308 µM, library screen: screen3, EWS-FLI1 expression: low (doxycycline-induced shRNA knockdown) -0.543 | 0.926 µM, library screen: screen3, EWS-FLI1 expression: high (no doxycycline) -3.61 | 0.926 µM, library screen: screen3, EWS-FLI1 expression: low (doxycycline-induced shRNA knockdown) -0.88 | [7] -1.57 | [8] -0.388 | [3] -3.53 | [4] -0.945 | 2.8 µM, library screen: screen3, EWS-FLI1 expression: high (no doxycycline) -4.24 | 2.8 µM, library screen: screen3, EWS-FLI1 expression: low (doxycycline-induced shRNA knockdown) -1.16 | 8.3 µM, library screen: screen3, EWS-FLI1 expression: high (no doxycycline) -4.26 | 8.3 µM, library screen: screen3, EWS-FLI1 expression: low (doxycycline-induced shRNA knockdown) -1.3 | 25 µM, library screen: screen2, EWS-FLI1 expression: high (no doxycycline) -4.09 | 25 µM, library screen: screen2, EWS-FLI1 expression: low (doxycycline-induced shRNA knockdown) -1.25 | 25 µM, library screen: screen3, EWS-FLI1 expression: high (no doxycycline) -4.26 | 25 µM, library screen: screen3, EWS-FLI1 expression: low (doxycycline-induced shRNA knockdown) -2.33
inactive: 0.025 µM, library screen: screen2, EWS-FLI1 expression: high (no doxycycline) -0.0654 | 0.025 µM, library screen: screen2, EWS-FLI1 expression: low (doxycycline-induced shRNA knockdown) 0.049 | 0.103 µM, library screen: screen3, EWS-FLI1 expression: low (doxycycline-induced shRNA knockdown) -0.0714

C[C@]12CCC(=O)C=C1C=CC1C2CC[C@@]2(C)C1CC[C@@]2(O)CCC(=O)O (some centres not stated)
inactive: [5] 0.0813 | [6] -0.0168 | [7] 0.15 | [8] -0.00183
